Measured values as given in the supplement of paper PMC11732987, “Enantioselective OTUD7B fragment discovery through chemoproteomics screening and high-throughput optimisation” (Communications Chemistry, 2025).

How the values were obtained:
Test in all cases: log2 ratio of Biotin-Ahx-Ub-VS probe labelling (fragment/DMSO); higher = less target engagement (more negative = stronger competition), active = hit call of the paper (q ≤ 0.05, log2 ratio ≤ -1)
Settings in all cases: compound concentration: 200 uM; treatment time: 3 h
USP34 = USP34 (UniProt Q70CQ2)
In short: (§1)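 The table lists average log2 ratios of fragment over vehicle, from an unpaired t-test on global-median-normalised Spectronaut label-free quantities. Proteins with ≥2 unique peptides were used. Samples were HEK293T lysate (495 µg) treated in triplicate with fragment at 200 µM or vehicle for 3 h, then with Biotin-Ahx-Ub-VS (0.5 µM final) for 1 h, with labelled DUBs NeutrAvidin-enriched and run by diaPASEF LC-MS/MS.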

USP36 = target: T1, USP36 (UniProt Q9P275)
T1 sequence (whole entry): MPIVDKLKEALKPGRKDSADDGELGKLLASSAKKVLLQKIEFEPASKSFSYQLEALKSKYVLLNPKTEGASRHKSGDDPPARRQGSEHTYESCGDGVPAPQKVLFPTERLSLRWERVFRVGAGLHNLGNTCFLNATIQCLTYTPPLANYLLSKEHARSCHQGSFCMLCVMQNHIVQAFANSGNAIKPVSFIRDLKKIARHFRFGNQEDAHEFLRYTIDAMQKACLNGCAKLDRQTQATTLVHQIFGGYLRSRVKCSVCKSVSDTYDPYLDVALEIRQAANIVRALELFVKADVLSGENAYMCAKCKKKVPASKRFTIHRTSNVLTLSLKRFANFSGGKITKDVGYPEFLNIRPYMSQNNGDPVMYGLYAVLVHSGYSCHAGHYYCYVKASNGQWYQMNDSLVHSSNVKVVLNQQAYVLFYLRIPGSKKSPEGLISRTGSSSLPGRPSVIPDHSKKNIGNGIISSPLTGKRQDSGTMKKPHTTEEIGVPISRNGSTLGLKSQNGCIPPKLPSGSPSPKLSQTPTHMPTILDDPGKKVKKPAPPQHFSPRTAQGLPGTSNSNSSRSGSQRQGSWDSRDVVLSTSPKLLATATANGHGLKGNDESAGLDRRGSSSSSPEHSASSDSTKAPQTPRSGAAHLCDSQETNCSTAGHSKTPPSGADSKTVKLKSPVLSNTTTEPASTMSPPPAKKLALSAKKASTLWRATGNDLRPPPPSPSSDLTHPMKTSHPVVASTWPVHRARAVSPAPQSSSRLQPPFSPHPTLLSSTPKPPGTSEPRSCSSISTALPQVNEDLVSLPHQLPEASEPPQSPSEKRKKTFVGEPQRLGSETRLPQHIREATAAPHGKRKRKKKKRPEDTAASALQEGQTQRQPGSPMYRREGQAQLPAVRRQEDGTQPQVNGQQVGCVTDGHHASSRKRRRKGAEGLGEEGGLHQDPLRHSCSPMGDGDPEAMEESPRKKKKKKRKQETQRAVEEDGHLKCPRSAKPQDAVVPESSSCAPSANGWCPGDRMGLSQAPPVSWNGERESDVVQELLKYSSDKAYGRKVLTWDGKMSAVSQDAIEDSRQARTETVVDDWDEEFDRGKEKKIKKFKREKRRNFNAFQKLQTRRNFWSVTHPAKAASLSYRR
In short: as §1

USP38 = target: T2, USP38 (UniProt Q8NB14)
T2 sequence (whole entry): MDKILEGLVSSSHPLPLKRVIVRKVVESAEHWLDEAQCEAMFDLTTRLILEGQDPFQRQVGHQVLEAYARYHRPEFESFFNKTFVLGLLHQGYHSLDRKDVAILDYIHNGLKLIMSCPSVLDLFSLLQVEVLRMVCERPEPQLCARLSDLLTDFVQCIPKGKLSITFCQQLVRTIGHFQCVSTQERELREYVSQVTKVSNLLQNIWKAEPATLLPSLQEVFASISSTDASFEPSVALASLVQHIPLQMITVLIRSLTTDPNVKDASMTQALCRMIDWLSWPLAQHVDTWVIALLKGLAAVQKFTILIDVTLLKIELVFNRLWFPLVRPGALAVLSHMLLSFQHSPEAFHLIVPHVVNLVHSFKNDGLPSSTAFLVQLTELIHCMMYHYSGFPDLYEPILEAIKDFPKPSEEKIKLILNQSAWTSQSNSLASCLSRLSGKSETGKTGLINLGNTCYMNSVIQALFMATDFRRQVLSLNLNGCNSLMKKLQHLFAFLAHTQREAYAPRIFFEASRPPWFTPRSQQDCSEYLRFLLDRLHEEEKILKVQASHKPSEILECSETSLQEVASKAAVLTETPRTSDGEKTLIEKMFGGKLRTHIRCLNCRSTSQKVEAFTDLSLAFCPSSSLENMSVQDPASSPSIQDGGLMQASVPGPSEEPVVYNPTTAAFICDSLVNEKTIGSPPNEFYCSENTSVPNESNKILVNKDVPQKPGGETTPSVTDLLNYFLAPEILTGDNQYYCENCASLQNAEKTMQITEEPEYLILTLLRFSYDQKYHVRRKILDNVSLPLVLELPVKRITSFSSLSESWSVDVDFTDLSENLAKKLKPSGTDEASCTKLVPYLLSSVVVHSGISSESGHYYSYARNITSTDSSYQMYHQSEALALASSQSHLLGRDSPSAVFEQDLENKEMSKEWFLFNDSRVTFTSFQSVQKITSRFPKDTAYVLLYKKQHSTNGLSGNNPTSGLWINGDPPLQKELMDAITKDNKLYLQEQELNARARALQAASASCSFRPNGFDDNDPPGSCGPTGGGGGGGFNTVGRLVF
In short: as §1

USP39 = target: T3, USP39 (UniProt Q53GS9)
T3 sequence (whole entry): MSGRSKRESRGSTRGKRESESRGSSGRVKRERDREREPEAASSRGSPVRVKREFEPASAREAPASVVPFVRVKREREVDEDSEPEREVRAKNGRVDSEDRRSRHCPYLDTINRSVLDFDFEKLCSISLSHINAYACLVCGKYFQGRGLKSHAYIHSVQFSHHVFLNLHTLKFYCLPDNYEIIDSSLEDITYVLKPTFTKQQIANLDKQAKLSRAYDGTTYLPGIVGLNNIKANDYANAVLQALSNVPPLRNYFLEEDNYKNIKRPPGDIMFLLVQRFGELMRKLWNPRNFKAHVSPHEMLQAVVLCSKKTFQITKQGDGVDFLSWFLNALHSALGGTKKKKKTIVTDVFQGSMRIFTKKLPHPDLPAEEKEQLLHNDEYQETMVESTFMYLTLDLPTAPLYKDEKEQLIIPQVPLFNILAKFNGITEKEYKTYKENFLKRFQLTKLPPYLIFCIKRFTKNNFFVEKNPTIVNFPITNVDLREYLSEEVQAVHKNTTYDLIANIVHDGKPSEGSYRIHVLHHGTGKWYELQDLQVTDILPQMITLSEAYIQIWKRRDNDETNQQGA
In short: as §1

USP4 = target: T4, USP4 (UniProt Q13107)
T4 sequence (whole entry): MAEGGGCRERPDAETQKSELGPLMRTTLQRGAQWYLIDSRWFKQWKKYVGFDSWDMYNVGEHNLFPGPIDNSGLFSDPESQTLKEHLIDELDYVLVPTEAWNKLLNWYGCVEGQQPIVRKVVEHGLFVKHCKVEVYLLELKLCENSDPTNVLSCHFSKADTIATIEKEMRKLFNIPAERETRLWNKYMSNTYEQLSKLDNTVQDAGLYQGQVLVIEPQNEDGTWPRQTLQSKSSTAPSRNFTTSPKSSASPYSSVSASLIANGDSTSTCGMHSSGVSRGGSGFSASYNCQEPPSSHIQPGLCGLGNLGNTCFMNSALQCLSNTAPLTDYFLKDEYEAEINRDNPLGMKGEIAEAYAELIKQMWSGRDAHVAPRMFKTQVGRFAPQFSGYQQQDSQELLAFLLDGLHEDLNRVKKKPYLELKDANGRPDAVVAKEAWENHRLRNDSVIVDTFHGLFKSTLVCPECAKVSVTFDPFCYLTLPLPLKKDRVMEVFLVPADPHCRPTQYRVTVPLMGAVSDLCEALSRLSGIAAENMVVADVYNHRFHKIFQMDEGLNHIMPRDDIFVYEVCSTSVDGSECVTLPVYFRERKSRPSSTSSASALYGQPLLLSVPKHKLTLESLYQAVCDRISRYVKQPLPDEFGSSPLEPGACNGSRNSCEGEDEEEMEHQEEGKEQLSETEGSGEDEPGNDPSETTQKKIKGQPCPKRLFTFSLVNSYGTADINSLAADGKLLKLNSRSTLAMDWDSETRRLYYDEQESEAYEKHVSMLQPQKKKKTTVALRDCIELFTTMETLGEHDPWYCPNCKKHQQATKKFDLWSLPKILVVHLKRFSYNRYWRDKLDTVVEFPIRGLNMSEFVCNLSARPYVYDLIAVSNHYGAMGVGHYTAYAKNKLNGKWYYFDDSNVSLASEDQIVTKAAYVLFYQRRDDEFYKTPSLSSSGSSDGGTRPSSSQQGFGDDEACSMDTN
In short: as §1

Measured: log2 ratio of Biotin-Ahx-Ub-VS probe labelling

Sequence of USP34 (Q70CQ2 whole entry, the tested form may be a part): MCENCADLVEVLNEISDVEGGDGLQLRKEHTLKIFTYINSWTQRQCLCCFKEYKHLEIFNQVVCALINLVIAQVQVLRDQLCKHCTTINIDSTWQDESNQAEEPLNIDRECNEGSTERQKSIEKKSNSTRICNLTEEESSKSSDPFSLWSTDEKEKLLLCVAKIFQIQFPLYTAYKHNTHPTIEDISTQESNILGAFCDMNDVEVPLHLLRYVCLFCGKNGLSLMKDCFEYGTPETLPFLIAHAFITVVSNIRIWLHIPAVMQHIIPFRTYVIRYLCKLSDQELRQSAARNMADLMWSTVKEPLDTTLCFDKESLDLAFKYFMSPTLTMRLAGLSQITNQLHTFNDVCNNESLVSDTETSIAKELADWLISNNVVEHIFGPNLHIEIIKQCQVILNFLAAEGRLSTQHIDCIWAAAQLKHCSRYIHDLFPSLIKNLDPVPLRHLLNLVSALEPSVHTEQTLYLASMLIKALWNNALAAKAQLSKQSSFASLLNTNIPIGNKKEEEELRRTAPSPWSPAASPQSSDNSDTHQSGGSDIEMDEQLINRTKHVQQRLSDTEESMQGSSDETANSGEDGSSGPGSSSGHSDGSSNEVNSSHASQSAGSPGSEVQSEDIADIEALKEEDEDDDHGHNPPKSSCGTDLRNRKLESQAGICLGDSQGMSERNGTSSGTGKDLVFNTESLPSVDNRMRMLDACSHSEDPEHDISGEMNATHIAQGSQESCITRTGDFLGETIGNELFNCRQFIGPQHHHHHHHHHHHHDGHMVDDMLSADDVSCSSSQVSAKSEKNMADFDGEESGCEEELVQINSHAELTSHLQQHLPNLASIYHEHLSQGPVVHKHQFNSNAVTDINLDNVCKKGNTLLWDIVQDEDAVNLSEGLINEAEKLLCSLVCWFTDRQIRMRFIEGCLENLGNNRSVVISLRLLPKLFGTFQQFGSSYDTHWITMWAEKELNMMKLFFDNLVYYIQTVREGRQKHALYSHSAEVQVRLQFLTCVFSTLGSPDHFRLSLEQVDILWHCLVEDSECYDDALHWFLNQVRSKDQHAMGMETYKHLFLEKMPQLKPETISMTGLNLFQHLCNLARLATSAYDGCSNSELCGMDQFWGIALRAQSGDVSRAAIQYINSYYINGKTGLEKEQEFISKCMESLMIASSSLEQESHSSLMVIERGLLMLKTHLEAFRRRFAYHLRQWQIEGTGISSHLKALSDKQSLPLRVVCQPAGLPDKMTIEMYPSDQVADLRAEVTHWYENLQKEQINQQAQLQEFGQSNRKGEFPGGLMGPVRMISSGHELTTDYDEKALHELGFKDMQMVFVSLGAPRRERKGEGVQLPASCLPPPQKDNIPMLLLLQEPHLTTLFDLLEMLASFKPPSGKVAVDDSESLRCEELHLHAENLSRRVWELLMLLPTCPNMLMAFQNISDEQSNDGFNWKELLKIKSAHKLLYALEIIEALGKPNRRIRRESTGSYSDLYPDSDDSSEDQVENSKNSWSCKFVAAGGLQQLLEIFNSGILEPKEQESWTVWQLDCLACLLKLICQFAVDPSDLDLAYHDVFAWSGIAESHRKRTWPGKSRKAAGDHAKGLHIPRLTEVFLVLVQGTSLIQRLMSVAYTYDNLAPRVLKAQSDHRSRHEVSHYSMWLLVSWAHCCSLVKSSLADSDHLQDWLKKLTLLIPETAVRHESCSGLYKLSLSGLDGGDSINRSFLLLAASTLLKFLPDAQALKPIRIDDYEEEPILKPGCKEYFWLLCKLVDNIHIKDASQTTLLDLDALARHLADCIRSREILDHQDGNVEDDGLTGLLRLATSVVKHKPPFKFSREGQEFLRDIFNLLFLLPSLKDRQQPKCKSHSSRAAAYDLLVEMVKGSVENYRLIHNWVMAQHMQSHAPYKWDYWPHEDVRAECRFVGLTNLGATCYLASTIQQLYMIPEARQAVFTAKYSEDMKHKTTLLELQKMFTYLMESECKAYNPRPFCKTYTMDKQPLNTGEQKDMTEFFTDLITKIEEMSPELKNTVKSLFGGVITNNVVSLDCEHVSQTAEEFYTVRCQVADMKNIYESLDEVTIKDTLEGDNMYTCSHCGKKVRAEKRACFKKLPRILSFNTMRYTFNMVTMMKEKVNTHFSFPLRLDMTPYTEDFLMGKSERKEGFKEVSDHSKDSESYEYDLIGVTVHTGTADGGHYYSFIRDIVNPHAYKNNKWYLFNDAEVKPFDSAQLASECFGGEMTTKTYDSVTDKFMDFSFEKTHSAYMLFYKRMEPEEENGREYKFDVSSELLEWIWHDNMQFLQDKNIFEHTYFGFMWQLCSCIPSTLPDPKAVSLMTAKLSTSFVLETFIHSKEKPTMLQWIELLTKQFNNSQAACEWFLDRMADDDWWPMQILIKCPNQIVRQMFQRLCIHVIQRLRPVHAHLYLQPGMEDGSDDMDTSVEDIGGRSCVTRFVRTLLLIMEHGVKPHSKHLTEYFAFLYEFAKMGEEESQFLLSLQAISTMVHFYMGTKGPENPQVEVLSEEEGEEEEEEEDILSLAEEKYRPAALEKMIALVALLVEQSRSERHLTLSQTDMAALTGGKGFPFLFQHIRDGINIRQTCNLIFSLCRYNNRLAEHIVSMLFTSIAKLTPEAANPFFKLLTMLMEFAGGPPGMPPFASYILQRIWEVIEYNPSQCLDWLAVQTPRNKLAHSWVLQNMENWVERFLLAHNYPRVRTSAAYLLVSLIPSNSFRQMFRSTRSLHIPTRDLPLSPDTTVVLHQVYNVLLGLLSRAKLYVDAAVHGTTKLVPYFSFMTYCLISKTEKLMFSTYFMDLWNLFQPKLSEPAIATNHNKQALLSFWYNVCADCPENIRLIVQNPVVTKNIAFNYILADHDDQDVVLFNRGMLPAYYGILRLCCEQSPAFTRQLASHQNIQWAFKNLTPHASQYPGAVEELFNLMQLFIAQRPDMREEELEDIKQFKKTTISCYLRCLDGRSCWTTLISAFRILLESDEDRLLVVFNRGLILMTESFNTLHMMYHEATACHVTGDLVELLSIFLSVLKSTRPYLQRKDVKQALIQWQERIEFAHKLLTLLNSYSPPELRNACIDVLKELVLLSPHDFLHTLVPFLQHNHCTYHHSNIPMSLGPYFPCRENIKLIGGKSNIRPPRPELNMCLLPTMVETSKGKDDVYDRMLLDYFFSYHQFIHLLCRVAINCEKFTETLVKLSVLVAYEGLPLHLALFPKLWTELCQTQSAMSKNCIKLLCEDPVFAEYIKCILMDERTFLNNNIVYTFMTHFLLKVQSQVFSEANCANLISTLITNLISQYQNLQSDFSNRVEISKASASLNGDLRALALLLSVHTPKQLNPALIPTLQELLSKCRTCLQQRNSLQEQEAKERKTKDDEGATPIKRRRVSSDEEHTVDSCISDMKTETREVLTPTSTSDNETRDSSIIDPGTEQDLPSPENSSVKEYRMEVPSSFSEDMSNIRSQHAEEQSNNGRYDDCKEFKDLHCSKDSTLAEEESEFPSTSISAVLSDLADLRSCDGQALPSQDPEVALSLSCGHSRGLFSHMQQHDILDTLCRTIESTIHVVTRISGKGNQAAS

Cl.O=C(CCl)N1CC(c2ccc(Br)cn2)C1
inactive: USP34 -0.16 | USP36 -0.222 | USP38 -0.0763 | USP39 -0.11 | USP4 -0.285
